Hits are enriched below; roughly 11% of the tested compounds scored in any of these assays.
Sm TGR block – S. mansoni TGR enzyme inhibition; purified TGR, DTNB reduction, TNB absorbance 405 nm; 3% of 360,000 active; Potency, µM (top dose mostly 114 µM), without a hit: at the highest dose activity change, negative = inhibition, most hits filed as inhibitors; also: % is scaled to controls: 0 for no effect and ±100 for the full control effect; nearly all actives have a fitted effect of over 60% in size
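Kinetic colorimetric format: TGR-catalysed, NADPH-driven DTNB reduction monitored via TNB absorbance. Enzyme dispensed at 20 nM; compound exposure 15 min at room temperature before reaction start.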
Pf growth 48h – inhibits P. falciparum growth in the first generation, 48 h; P. falciparum luciferase growth in erythrocytes, 48 h; Potency, µM (doses to about 28.7 µM), without a hit: at the top dose activity change, negative = inhibition, usual class: inhibitors; 5.9% of 310,000 active; AID 504832; also: % is scaled to controls: 0 for no effect and ±100 for the full control effect
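Growth was read as firefly luciferase luminescence after a 48 h, 37 C, 5% CO2 exposure of compounds to reporter-bearing P. falciparum cultures (0.1% parasitemia, 2% hematocrit final) in Albumax-supplemented RPMI 1640.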
NS1 function inh – influenza NS1 inhibition; 0.4% of 270,000 active; Potency, µM (top dose mostly 46.1 µM), for the others: top-dose activity, positive = more growth; AID 2326; calls by dose curve; also: actives are rising curves; nearly all actives have a fitted effect of over 50% in size
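In this qHTS, NS1 from influenza A is expressed in budding yeast, where it slows growth. Cells are switched from glucose to 2% galactose medium (pH 6.0, -URA), treated with compound, and growth recovery is read at OD600.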
Pf growth 96h – inhibits malaria parasite growth, 96 h; P. falciparum luciferase reporter growth, 96 h; Potency, µM (highest dose often 28.7 µM), without a hit: top-dose activity change, negative = inhibition, hits mostly inhibitors; 6.9% of 320,000 active; also: % is scaled to controls: 0 for no effect and ±100 for the full control effect
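Two parasite generations (96 h, 37 C, 5% CO2) of compound exposure in infected erythrocytes (0.05% parasitemia, 2% hematocrit). Luciferase-reporter P. falciparum; decreased luminescence indicates inhibited growth, aimed at apicoplast-acting delayed death.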
AMA1 RON2 block – inhibitors of Plasmodium falciparum AMA1-RON2 interaction | AlphaScreen AMA1-biotinylated RON2 peptide binding | Potency, µM (doses to about 58.2 µM), for the others: top-dose activity change, negative = inhibition, most hits filed as inhibitors | 0.2% of 360,000 active | AID 720542;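 also: 0% = vehicle wells and -100% = peptide control; nearly all actives have a fitted effect of over 45% in size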
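AMA1 (3D7) with his tag at 25 nM final met compounds first, then biotinylated RON2 peptide at 25 nM; detection used donor plus acceptor beads, 10 µg/mL apiece, read by AlphaScreen after 30 min at room temperature.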
The depositor's hits bear a star; i = inactive; ? = inconclusive; / = no result shown; [ ] = remark or other dose. Unless noted, calls follow the shape of the dose curve; as a rule, active = well fitted curve in the direction sought with a large enough effect; inconclusive = small, poorly fitted or top-dose-only effect, or another doubt; inactive = no such curve, though single readings can be large; an effect the other way counts as inactive or inconclusive. Potency is read from the fitted curve at half-maximal effect.

SMILES	Sm TGR block	Pf growth 48h	NS1 function inh	Pf growth 96h	AMA1 RON2 block
Cc1cc(C)n2nnnc2c1C#N	6.5%	18.2%	10.5%	13.1µM*	36.1%
COc1ccc(OCCOc2ccc(S(=O)(=O)N3CCCC3)cc2C(N)=O)cc1	5.6%	-8.3%	/	3.7µM*	5.5%[11.6 µM]
CCNc1nc(Oc2ccc(=O)n(-c3ccccc3)n2)nc(N(C)C)n1	6.2%	-13.9%	7.6%	2.62µM*	2.1%
Cc1oc(C(=O)O)cc1CSCc1ccoc1C(=O)O	-30.6%	13.0%	3.5%	?	-5.5%
CCCOc1cc(N(CC)CC)ccc1/C=C(/C#N)c1nc2ccc(C)cc2[nH]1	0.0%	7.38µM*	21.2%	2.62µM*	-20.0%
O=C(Nc1cccc(NC(=O)c2ccc(Cl)cc2Cl)c1)c1cccnc1	18.8%	7.1%	-1.4%	5.6%	0.8%
O=S(=O)(Nc1cccc(-c2ccc(N3CCOCC3)nn2)c1)c1ccc(F)cc1F	-0.5%	/	/	/	/
COCCn1c(C(=O)N(C)C)cc2c1C[C@H]1CN(C(=O)c3ccccc3)[C@@](Cc3ccc(F)cc3)(C(=O)OC)[C@@H]21	/	/	/	/	-2.1%
C=CCN=c1scc(-c2ccco2)n1/N=C/c1ccc(O)c(O)c1O	0.0%	?	14.7%	?	-0.5%
CC(=O)N1CCc2cc(Br)cc(S(=O)(=O)N3CCC(C(=O)Nc4cccc(C)c4C)CC3)c21	-2.9%	/	/	/	/
COc1ccccc1NC(=O)NNC(=O)c1ccc2ccccc2c1O	1.0%	24.6%	?	42.8%	49.0%
CCOc1ccc(NC(=O)c2c(Nc3ccccc3C)sc(C(=O)c3ccc(Cl)cc3)c2N)cc1	-21.5%	/	/	/	/
Cc1cc(C)c2nc(NNC(=O)c3ccc(S(=O)(=O)N4CCCC(C)C4)cc3)sc2c1 (stereo not given)	-12.2%	?	24.4%	2.33µM*	40.0%
Cc1ccccc1N(CC(=O)NCCc1ccccc1)C(=O)c1ccc(N2CCCC2)nc1	4.9%	10.4µM*	-34.4%	?	-9.8%
Cc1ccc(S(=O)(=O)CC(=O)Nc2nc3ccc(S(N)(=O)=O)cc3s2)cc1	-10.6%	-24.1%	4.4%	-18.1%	-6.4%
CCCCC1C2=C(CC(C)(C)CC2=O)OC2=C1C(=O)CC(C)(C)C2	-7.8%	?	-2.8%	11.7µM*	22.0%[2.32 µM]
CCCCCOc1ccc(C(=O)CCC(=O)N2CCCC2)cc1	-4.1%	?	-11.0%	?	-2.6%
CSc1ccccc1NC(=O)Cn1nc([N+](=O)[O-])cc1C	-6.9%	19.8%	/	0.185µM*	-5.3%
CCOC(=O)c1c(C)[nH]c(C(=O)C(C)OC(=O)c2ccc(NC(=O)CC#N)cc2)c1C (stereo not given)	6.7%	8.28µM*	/	10.4µM*	-3.5%
COC(=O)c1nn(-c2ccc3c(c2)CCN3C(C)=O)cc1O	-0.6%	1.31µM*	3.4%	33.5%	6.1%
CC(=O)C[C@H](O)CC(=O)[C@@H]1OC(=O)[C@H](C)C/C=C\Cc2ccccc21	/	/	/	/	-3.6%
O=C1CSC(c2cn(-c3ccccc3)nc2-c2ccccc2)N1Cc1ccco1 (stereo not given)	?	13.1µM*	-58.2%	2.94µM*	-16.4%
COC(=O)c1nn(-c2ccc3c(c2)OCO3)cc1O	13.7%	126.6%	-29.4%	i	-3.1%
Cc1cccc(N2C(=O)C(O)=C(C(=O)c3cccs3)C2c2ccc(C(C)C)cc2)n1 (stereo not given)	-2.1%	13.4%	4.7%	34.0%	23.0%
CC(C)C(NS(=O)(=O)c1cccc2cccnc12)C(=O)Nc1ccc(OC(F)(F)F)cc1 (stereo not given)	4.2%	/	/	/	/
SMILES	Sm TGR block	Pf growth 48h	NS1 function inh	Pf growth 96h	AMA1 RON2 block
Cc1cc2c(cc1S(=O)(=O)Nc1cccc(C#N)c1)OCC(=O)N2	5.5%	/	/	/	/
Oc1ccccc1C(Nc1nccs1)c1ccc2cccnc2c1O (stereo not given)	1.26µM*	1.85µM*	3.9%	2.62µM*	-20.6%
O=C(NCCN1C(=O)S/C(=C/c2cccnc2)C1=O)C1CC(=O)N(Cc2ccccc2)C1 (stereo not given)	-10.1%	-8.2%	/	-1.5%	-4.2%
COc1cccc(/C=C(\C#N)c2nc3ccc(C)cc3[nH]2)c1	4.5%	/	/	/	/
Cc1cccc(N2CCN(C(=O)CCNS(=O)(=O)c3ccc4c(c3)CCC(=O)N4)CC2)c1C	4.6%	?	-7.0%	?	-5.0%
CCCCN(CCCC)C1=C(C(=O)c2ccccc2)N(C)S(=O)(=O)c2ccccc21	0.2%	/	/	/	/
Cn1nc(C(F)(F)F)c(/C=N/OC(=O)c2ccccc2Cl)c1SCc1ccccc1Cl	5.5%	13.1µM*	-4.9%	?	4.5%
CN(C)c1cccc2c1c(NC(=O)Nc1ccccc1)nn2C	?	?	0.2%	9.28µM*	5.1%
C=CC[n+]1c(C)csc1Nc1ccc(C(=O)O)cc1	4.0%	-5.2%	/	0.0%	-11.0%
O=C(/C=C/c1ccccc1Cl)NCCc1ccccc1	10.8%	?	-30.4%	11.7µM*	6.2%
O=C(O)c1ccccc1C(=O)NCC(O)COc1ccc(Cl)cc1 (stereo not given)	1.4%	30.3%	-1.6%	45.7%	0.4%
Cc1cc([N+](=O)[O-])nn1CC(=O)N1CCc2ccccc2C1	3.5%	/	-0.3%	12.5%	-2.9%
O=C(CNc1ccc(F)cc1Cl)Nc1cccc(S(=O)(=O)N2CCCCC2)c1	-18.4%	?	/	?	4.3%
CC(C)Cc1[nH]c(=O)c(C#N)c2c1COC(C)(C)C2	10.0%	-16.2%	1.1%	/	6.2%
COc1cc(C(=O)N(CCN(C)C)CC2CCCN(Cc3ccccc3F)C2)ccc1C (stereo not given)	-11.9%	10.4µM*	14.9%	-16.9%	-11.6%
CN(C)CCN(CC1CCCN(Cc2ccccc2F)C1)C(=O)c1ccc(F)cc1 (stereo not given)	-18.4%	?	-6.1%	0.0%	4.1%
CCOc1ccc(-c2nc(N)ncc2Oc2ccccc2Br)c(O)c1	3.2%	/	5.3%	3.29µM*	-5.5%
COc1ccc(-c2cnc(N)nc2-c2ccc(OCc3ccccc3)cc2O)cc1	-11.3%	?	6.1%	14.7µM*	-5.6%
O=C1[C@@H]2C(c3cccnc3)=NO[C@@H]2C(=O)N1c1ccc2ccccc2c1	3.55µM*	15.1%	-59.1%	46.7%	-4.2%
Cn1cnnc1SCC(=O)N1N=C(c2ccc(Cl)cc2)CC1c1ccco1 (stereo not given)	31.6µM*	7.1%	-0.4%	4.9%	-18.0%
COCCN=c1scc(-c2ccco2)n1/N=C/c1ccc(O)c(O)c1O	12.6µM*	?	2.6%	?	-23.9%
COc1cccc(C(=O)OC(C)CN2CCCC2)c1 (stereo not given)	-15.5%	-4.1%	-6.2%	4.15µM*	6.1%
O=C(O)CCC(=O)N1N=C(c2c(-c3ccccc3)c3cc(Cl)ccc3[nH]c2=O)CC1c1ccco1 (stereo not given)	-23.1%	?	?	?	-1.1%
c1coc(CNc2nc3nonc3nc2NCc2ccco2)c1	50.1µM*	1.5%	-2.7%	i	24.1%

Assay outcomes as filed in PubChem BioAssay.
